Laboratory results from ChEMBL document CHEMBL4513216, “Probing the Open Global Health Chemical Diversity Library for Multistage-Active Starting Points for Next-Generation Antimalarials” (ACS Infect Dis, 2020).
In all, about 69,000 compounds went through this assay and about 8,600 (12%) showed an effect of 50% or more. This excerpt belongs to a sample that is enriched for strong results.

Test system: Plasmodium berghei
Experiment: Screen against P. berghei liver stage (PbLuc), transformed with Luciferase, at 10uM
Assay type: functional, HepG2
Settings: tested at 10 uM

Row | SMILES | INHIBITION
1 | Cc1ncsc1CN1C[C@H](OCC(C)C)[C@H]2OCCC[C@H]21 | -37.9%
2 | O=C(C1=COCCO1)N1CC(Oc2nc3c(C(F)(F)F)cccc3s2)C1 | 81.1%
3 | CCc1nnsc1C(=O)N1CCCC(COc2ccc(F)cc2)C1 (stereo not drawn) | 26.4%
4 | Cc1nc(CN2CC[C@H](OCC3CC3)[C@@H]2Cc2cccnc2)cs1 | -3.33%
5 | CC(C)N[C@@H]1CO[C@H](CNC(=O)c2ccccc2)[C@H]1O | -6.23%
6 | CC(C)n1cnnc1CN(C)C(=O)c1cnn2ccccc12 | 38.2%
7 | Cc1nn(C)c(Cl)c1C1CCCN1CC(=O)N1CCCCC1 (stereo not drawn) | -3.21%
8 | Cc1ccc(OCc2ccc(C(=O)O)s2)cc1C | -32.9%
9 | CCN1CCN(c2ccc(C(=O)NCCn3ccnc3)cc2F)CC1 | 38.8%
10 | CN(C)CCN1CCN(Cc2cccs2)Cc2cccnc21 | 7.53%
11 | COc1cccc(CN2CC[C@H]3[C@@H](C2)[C@H](c2ccsc2)CN3C(C)=O)c1 | 61.9%
12 | O=C(NCC1CCCO1)c1c(-n2cnnn2)sc2c1CCC2 (stereo not drawn) | -1.58%
13 | Fc1cccc(OC2CCN(Cc3ncc[nH]3)CC2)c1 | 40%
14 | O=C(NCC1CCS(=O)(=O)C1)c1cccc(CN2CCCC2)c1 (stereo not drawn) | 24.7%
15 | O=C(NCCn1nc2ccccn2c1=O)c1sccc1-c1ccccc1 | -20.53%
16 | CNC(=O)N1CCC2(CC1)CN(C)Cc1cc(F)ccc12 | 39.3%
17 | Cc1csc2c(C3CCCN(C(=O)Cn4cncn4)C3)nc(C)n12 (stereo not drawn) | 7.19%
18 | CCCSc1ncc(Cl)c(C(=O)NC(CCSC)C(=O)O)n1 (stereo not drawn) | 26.3%
19 | Cc1noc(C)c1CN(Cc1cccs1)C1CCS(=O)(=O)C1 (stereo not drawn) | 36.1%
20 | Cc1cccc(NC(=O)NCC2(N3CCOCC3)CCSC2)c1 (stereo not drawn) | 34.5%
21 | O=c1[nH]c2nc(NCC3CCCO3)ncc2c(=O)n1-c1ccc(F)cc1 (stereo not drawn) | 88.8%
22 | Cc1ccc2c(c1)SCC(=O)N2CC(=O)N1CCCC1c1cc(C)no1 (stereo not drawn) | -40.6%
23 | COc1ccc(-n2cc(CNC(=O)c3cscn3)nn2)cc1 | -27.3%
24 | OC(CN1CCC(c2ccn[nH]2)CC1)c1ccc(F)cc1 (stereo not drawn) | -12.2%
25 | O=C(O)CCC(=O)Nc1nn(Cc2ccccc2Cl)cc1Cl | 19.3%
26 | COc1cccc(-n2cc(-c3ccnc(N[C@@H](CO)C(C)C)n3)cn2)c1 | -95.7%
27 | CNc1nccnc1C1CN(C(=O)c2cc[nH]n2)CCO1 (stereo not drawn) | -22.5%

Row | SMILES | INHIBITION
28 | CCNC(=O)CN(CC)C(=O)c1cccc(Nc2cnn(C)c2)c1 | 70.3%
29 | CN1N=C(c2nc(Cc3cccc(Br)c3)no2)CCC1=O | 25.4%
30 | Cn1cc(CNC2CCOCC2)c(-c2cc3ccccc3o2)n1 | 39.6%
31 | C1=C(c2c[nH]c3ncccc23)CCN(Cc2nnc(C3CC3)o2)C1 | 71.4%
32 | CC(C)OCCCN(Cc1ccncc1)Cc1cccc(F)c1 | 43.6%
33 | CCCN1CCN(C(=O)c2cncnc2C)[C@H]2CS(=O)(=O)C[C@H]21 | 51.2%
34 | Cc1noc(C)c1CN(Cc1ccccc1)C(C)C | 60.2%
35 | CN(C)Cc1ccccc1Cn1cncc1-c1cnn(C)c1 | 12.8%
36 | NC(=O)c1cn[nH]c1C1CCCN1C(=O)c1ccccc1 (stereo not drawn) | 6.26%
37 | O=C(NCCCNc1ccc(C(F)(F)F)cn1)c1ccc2c(c1)OCO2 | 60.5%
38 | CCC(=O)N1CCN(C(=O)Nc2cccc(C#N)c2)[C@H]2CS(=O)(=O)C[C@H]21 | -2.09%
39 | Cc1cc(NC2CCc3ncnn3C2)n2nc(C(F)(F)F)nc2n1 (stereo not drawn) | 26.9%
40 | CCCc1nc(CNc2ccc(F)c(F)c2)no1 | -9.51%
41 | Cn1ccc2c(-c3cc(N)nc(N4CCOCC4)n3)ccnc21 | 18.8%
42 | CC(NC(=O)CCCOc1ccc(F)cc1)c1nnc2n1CCC2 (stereo not drawn) | -12.2%
43 | CC(C)C(=O)N1CCCC(c2ncncc2-c2ccncc2)C1 (stereo not drawn) | 48.3%
44 | CN(CC(=O)N1CCc2[nH]c3ccc(F)cc3c2C1)CC1OCCO1 | 22.9%
45 | CCCn1nccc1NC(=O)CN1CCc2c(nc(C(C)C)n2C)C1 | 12.7%
46 | Cc1ccc(OCCC(=O)NC(C)c2ccncc2)cc1 (stereo not drawn) | 41.6%
47 | O=C1CC(NCc2ccc(OC(F)F)cc2)CN1Cc1cccc(F)c1 (stereo not drawn) | 0.38%
48 | N#Cc1cccc(CN(CCO)Cc2ccsc2)c1 | 33.4%
49 | COC(=O)c1cc2c(OC)c(C)c(OC)cc2[nH]1 | -1.45%
50 | CC(=O)N1CCC(c2ccnc(Nc3cnccn3)n2)C1 (stereo not drawn) | 50.6%
51 | CCOCC1CN(C(=O)C2CCOCC2)Cc2cnn(C)c21 (stereo not drawn) | 59.9%
52 | O=C(CCOCC(F)(F)F)N1CCCC1c1noc(C2CC2)n1 (stereo not drawn) | -21.5%
53 | CN(Cc1ccco1)C(=O)CN1C(=O)c2cc(Cl)c(Cl)cc2C1=O | 39.2%
